From PubChem
Sampled rows, rich in hits. Any-hit rate of the full collection: about 2.3%.
PK Bst: pyruvate kinase (B. stearothermophilus) modulation; Potency, µM; AID 361; purified pyruvate kinase, luminescence ATP production; ribose 5-phosphate activator present at AC10; 51,000 tested, 1.2% active; in the data active = potency below about 11 µM; inconclusive = mostly about 12 µM to 25 µM;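 the screen sought inhibitors and activators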
GBA activity: modulators of human glucocerebrosidase | P04062 | purified enzyme, resorufin glucoside fluorescence (screen aimed at inhibitors), 20 min | Potency, µM | 48,000 tested, 1.1% active; in the data active = potency below about 15 µM; inconclusive = mostly about 16 µM to 33 µM;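 note: the screen sought inhibitors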
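Compounds titrated against 0.2 nM normal enzyme, 30 uM resorufin beta-D-glucopyranoside substrate, citrate/phosphate buffer with taurocholate and tween-20, pH 5.9. Reaction ran 20 min at room temperature; fluorescence (Ex 548/Em 600) gave AC50.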
Numbers stand for hits; . = inactive; ? = inconclusive; / = no result shown.

SMILES | PK Bst | GBA activity
Cc1cc(N2CCOCC2)nc2ccc(NC(=O)CCC(=O)N3CCC4(CC3)OCCO4)cc12 | / | 4.68
CCC(C)NC(=O)c1c(N)n(Cc2ccc3c(c2)OCO3)c2nc3ccccc3nc12 (stereo not drawn) | . | 15.1
O=C(c1cc(-c2cccnc2)nc2ccc(Br)cc12)N1CCC2(CC1)OCCO2 | . | .
O=S(=O)(c1ccccc1)N1CN2CCN(C2)C1 | . | 13.7
Cn1nc(-c2ccc(OCC(=O)N3CCN(Cc4ccccc4)CC3)cc2)c2ccccc2c1=O | . | /
Cn1cc(CCC(=O)N2CCC3(CC2)OCCO3)c2ccccc21 | . | .
CCC(C)NC(=O)c1c(N)n(CC2CCCO2)c2nc3ccccc3nc12 (stereo not drawn) | . | ?
O=c1c2ccccc2nc(-c2ccco2)n1-c1nccs1 | . | .
O=C(COc1ccc(S(=O)(=O)N2CCCCC2)cc1)N1CCN(Cc2ccccc2)CC1 | . | .
C=CCn1c(O)c(C(=O)CCCCCC)c(=O)[nH]c1=O | . | .
CN1CCN(C(=O)COc2ccc(-c3nc4ccccc4s3)cc2)CC1 | 1.03 | .
COc1ccc(C2SCC(=O)Nc3c2c(=O)[nH]n3C2CCCCC2)cc1 (stereo not drawn) | . | /
